The text below walks through data of PubChem BioAssay AID602295 (Broad Institute, 2012).

In this assay the target is Mitogen-activated protein kinase 3 (Homo sapiens) (UniProt P27361). Briefly: inhibition of MAPK3 kinase activity – biochemical, ADP-Glo luminescence, cherry pick, set 2, selectivity assay for Dyrk1A inhibitor NFAT project, dose response (AID 602295). The following applies: ERK1 kinase, 120 min; series mostly up to 10 µM.

Activity calls are given as the source filed them.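 Rule for the calls: active = every separate test run called active, meaning the signal drops and a potency is fitted within twice the top valid dose; inconclusive = runs disagree, poor fit, or flat partial inhibition; inactive = all runs inactive, flat, opposite direction or too weak.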

Sequence of Mitogen-activated protein kinase 3 (Homo sapiens) (P27361 whole entry, looked up): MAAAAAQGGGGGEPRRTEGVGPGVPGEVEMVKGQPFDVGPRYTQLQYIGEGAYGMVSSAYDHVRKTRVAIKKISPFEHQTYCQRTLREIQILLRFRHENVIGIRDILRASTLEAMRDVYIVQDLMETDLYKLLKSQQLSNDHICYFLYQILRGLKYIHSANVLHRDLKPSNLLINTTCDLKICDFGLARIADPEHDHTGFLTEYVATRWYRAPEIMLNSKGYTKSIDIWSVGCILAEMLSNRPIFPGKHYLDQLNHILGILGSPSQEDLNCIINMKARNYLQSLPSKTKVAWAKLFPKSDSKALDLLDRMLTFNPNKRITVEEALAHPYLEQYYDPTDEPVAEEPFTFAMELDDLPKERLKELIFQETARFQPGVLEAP

Turning to `COc1ccc2c(c1)[nH]c1c(C)nccc12`, the call was inactive.
